DT40 TDP1 CPT – qHTS for Inhibitors of human tyrosyl-DNA phosphodiesterase 1 (TDP1): qHTS in cells in presence of CPT. chicken DT40 Tdp1-/-;hTDP1 cells + 20 nM CPT, ATP luminescence, 48 h. Potency, µM (titrated, usually from 46.2 µM), for inactives: at the highest dose activity change, negative = growth inhibition, actives largely listed as inhibitors. 420,000 tested, 12% active. AID 686979, 2013; also: potency is read from the fitted curve at half-maximal effect; % is scaled to controls: 0 for no effect and ±100 for the full control effect; nearly all actives have a fitted effect of over 55% in size
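Chicken DT40 Tdp1-/- cells complemented with human TDP1, 400 cells/well, exposed to compounds plus 20 nM camptothecin for at least 48 h at 37 C; viability read as ATP content by CellTiter-Glo luminescence.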
TDP1 inh – qHTS Assay for Inhibitors of Tyrosyl-DNA Phosphodiesterase (TDP1); recombinant TDP1, AlphaScreen DNA substrate cleavage; 350,000 tested, 0.28% active; Tyrosyl-DNA phosphodiesterase 1 (Homo sapiens), Q9NUW8; Potency, µM (titrated, usually from 130 µM), for the others: top-dose activity change, negative = inhibition, most hits filed as inhibitors; also: potency is read from the fitted curve at half-maximal effect; % is scaled to controls: 0 for no effect and ±100 for the full control effect; nearly all actives have a fitted effect of over 40% in size
Target sequence (Q9NUW8 whole entry, looked up): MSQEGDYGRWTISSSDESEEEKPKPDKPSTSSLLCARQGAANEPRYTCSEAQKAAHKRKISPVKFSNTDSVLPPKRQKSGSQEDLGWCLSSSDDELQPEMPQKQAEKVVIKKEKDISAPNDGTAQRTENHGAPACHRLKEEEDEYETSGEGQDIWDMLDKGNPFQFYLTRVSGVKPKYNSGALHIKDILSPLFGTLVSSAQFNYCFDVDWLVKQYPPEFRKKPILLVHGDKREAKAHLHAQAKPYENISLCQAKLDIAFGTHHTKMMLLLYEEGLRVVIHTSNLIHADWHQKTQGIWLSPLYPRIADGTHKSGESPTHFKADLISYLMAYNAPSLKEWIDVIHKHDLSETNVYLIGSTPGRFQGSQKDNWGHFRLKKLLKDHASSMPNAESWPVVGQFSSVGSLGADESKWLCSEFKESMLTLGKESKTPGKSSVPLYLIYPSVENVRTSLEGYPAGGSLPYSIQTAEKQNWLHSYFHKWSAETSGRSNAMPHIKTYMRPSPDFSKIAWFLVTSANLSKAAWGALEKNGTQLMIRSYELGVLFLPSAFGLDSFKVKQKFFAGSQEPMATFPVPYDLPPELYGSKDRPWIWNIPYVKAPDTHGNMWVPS
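Tdp1 1 nM final; 15 min RT w/ cpd; substrate 15 nM, 5 min; beads 10 ug/ml, 10 min; AlphaScreen read. Neg ctrl: no enzyme.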
DT40 TDP1 no CPT – qHTS for Inhibitors of human tyrosyl-DNA phosphodiesterase 1 (TDP1): qHTS in cells in absence of CPT | DT40 Tdp1-/- hTDP1 cells, no CPT, ATP luminescence, 48 h | Potency, µM (series often up to 46.2 µM), inactives show top-dose activity change, negative = growth inhibition, hits mostly inhibitors | 420,000 tested, 15% active | AID 686978, 2013; also: potency is read from the fitted curve at half-maximal effect; % is scaled to controls: 0 for no effect and ±100 for the full control effect; nearly all actives have a fitted effect of over 55% in size
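Stably hTDP1-transfected Tdp1-null chicken DT40 cells were treated with library compounds minus camptothecin and grown for at least 48 hr at 37 °C, after which cellular ATP was quantified by luminescence.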
TGFb SMAD3 inh – qHTS for Inhibitors of TGF-b. 410,000 tested, 1.2% active. HepG2 CAGA-GFP TGF-b/SMAD3 reporter, GFP fluorescence, 18 h; TGF-beta stimulated, 500 pg/mL final. AID 588855, 2011. Potency, µM (highest dose often 46.1 µM), for inactives: at the top dose activity, negative = inhibition, hits mostly inhibitors; also: potency is read from the fitted curve at half-maximal effect; % is scaled to controls: 0 for no effect and ±100 for the full control effect; nearly all actives have a fitted effect of over 65% in size
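Inhibition was scored as loss of TGF-beta-induced (500 pg/mL final, 18 hours, 37 degrees C) GFP in HEPG2 cells carrying a CAGA-GFP reporter, in DMEM with 1% FBS. Well GFP was summed per cell; Activity was normalised to unstimulated and stimulated DMSO wells, then concentration-response fitting.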
HepG2 viability – qHTS for Inhibitors of TGF-b: Cytotox Counterscreen | HepG2 CAGA-GFP viability, ATP luminescence, 18 h | Potency, µM (highest dose often 46.1 µM), without a hit: top-dose activity change, negative = cytotoxicity, most hits filed as cytotoxic | 410,000 tested, 0.76% active; also: potency is read from the fitted curve at half-maximal effect
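HepG2 CAGA-GFP cells (1000/well, DMEM with 1% FBS) received compound, then TGF-beta at 500 pg/mL final, and were incubated 18 hours at 37 degrees C. Viability was read by CellTiter-Glo luminescence. Media-only wells were set as complete cell-killing and DMSO as no toxicity.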
IL1B secr inh – qHTS for Inhibitors of Inflammasome Signaling: IL-1-beta AlphaLISA Primary Screen | THP-1 LPS/ATP IL-1B secretion, AlphaLISA, 16 h; hits give low values | activity change, % at 57.5 µM | 360,000 tested, 4.7% active | AID 743279, 2014; in the data active = activity change below about -50%; inconclusive = mostly about -30% to -49%; also: % is scaled to controls: 0 for no effect and ±100 for the full control effect
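THP-1 cells pretreated 1 hr with compounds (up to 57.5 uM final), then stimulated with LPS (250 ng/mL final) plus ATP (1.25 mM final); secreted IL-1B measured by AlphaLISA after 16 hr, decreased signal indicating inhibition.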
Starred values were filed as active, the others as inactive; [ ] = dose if it differs, or a comment. The list is not random: actives were taken first. Their share in the collection is about 18%. Unless noted, calls follow the shape of the dose curve; as a rule, active = well fitted curve in the direction sought with a large enough effect; inconclusive = small, poorly fitted or top-dose-only effect, or another doubt; inactive = no such curve, though single readings can be large; an effect the other way counts as inactive or inconclusive.

What do the screens show for `CCN(C(=O)c1cc2cc3ccc(C)cc3nc2o1)c1ccc(OC)cc1`?
DT40 TDP1 CPT: -15%; TDP1 inh: 0%; DT40 TDP1 no CPT: inconclusive; TGFb SMAD3 inh: 2%; HepG2 viability: -2%; IL1B secr inh: -52*

How did CC1=C(C(=O)Nc2ccc(C)cc2C)C(c2ccccc2)n2nc(SCC(=O)c3ccc(C)cc3)nc2N1 (configuration not stated) do in these assays?
DT40 TDP1 CPT: -7%; TDP1 inh: 1%; DT40 TDP1 no CPT: -1%; TGFb SMAD3 inh: 2%; HepG2 viability: 4%

How did CN1C(=O)c2ccccc2Sc2ccc(NC(=O)COc3ccccc3)cc21 do in these assays?
DT40 TDP1 CPT: 4.1µM*; TDP1 inh: -13%; DT40 TDP1 no CPT: 2.9µM*; TGFb SMAD3 inh: -15%; HepG2 viability: 7%

What do the screens show for `Cc1cc(C)nc(SCC(=O)NC(=O)c2ccccc2O)n1`?
DT40 TDP1 CPT: -1%; TDP1 inh: 1%; DT40 TDP1 no CPT: -11%; TGFb SMAD3 inh: -26%; HepG2 viability: -3%; IL1B secr inh: 9

What do the screens show for `Cc1ccc(SCC(=O)Nc2ccc(O)c(-c3nc4cc(C)ccc4o3)c2)cc1`?
DT40 TDP1 CPT: inconclusive; TDP1 inh: 1%; DT40 TDP1 no CPT: 21µM*; TGFb SMAD3 inh: 21%; HepG2 viability: -26%

Results for COc1cc(CNC(=O)c2cc(-c3cc(F)ccc3OC(C)C)n[nH]2)cc(OC)c1 ?
DT40 TDP1 CPT: 16µM*; DT40 TDP1 no CPT: inconclusive; TGFb SMAD3 inh: -9%; HepG2 viability: -30%; IL1B secr inh: inconclusive

Results for COCCNc1ncnc2c1ncn2[C@H]1CN(Cc2ccc(-c3ccccc3)cc2)C[C@@H](CO)O1 ?
DT40 TDP1 CPT: 18µM*; DT40 TDP1 no CPT: 21µM*; TGFb SMAD3 inh: inconclusive; HepG2 viability: -12%; IL1B secr inh: 1

How did CCCN1CCN(CCCNC(=O)c2ccc3nc(N4CCC(C)CC4)sc3c2)CC1 do in these assays?
DT40 TDP1 CPT: -20%; DT40 TDP1 no CPT: inconclusive; TGFb SMAD3 inh: 4%; HepG2 viability: -21%; IL1B secr inh: -8

What do the screens show for `CC(C)NC(=O)C1Cc2c(-c3ccc(Cl)cc3)ccnc2O1` (configuration not stated)?
DT40 TDP1 CPT: -29%; DT40 TDP1 no CPT: -28%; TGFb SMAD3 inh: 8%; HepG2 viability: 0%; IL1B secr inh: 25

How did N#Cc1ccc(CN2CCN(C(=O)CCNS(=O)(=O)c3ccc(F)c(F)c3)CC2)cc1 do in these assays?
DT40 TDP1 CPT: -27%; TDP1 inh: 0%; DT40 TDP1 no CPT: -18%; TGFb SMAD3 inh: -12%; HepG2 viability: 2%; IL1B secr inh: 28

How did COc1ccc(Cn2c(-c3ccc(Br)cc3)c[n+]3ccccc23)cc1 do in these assays?
DT40 TDP1 CPT: 1.8µM*; TDP1 inh: 0%; DT40 TDP1 no CPT: 2.1µM*; TGFb SMAD3 inh: inconclusive; HepG2 viability: -38%; IL1B secr inh: -61*

What do the screens show for `Cc1ccc(NC(=O)C(C)OC(=O)CCN=C2NS(=O)(=O)c3ccccc32)cc1` (configuration not stated)?
DT40 TDP1 CPT: -14%; TDP1 inh: -10%[0.505 µM]; DT40 TDP1 no CPT: -5%; TGFb SMAD3 inh: 1%; HepG2 viability: 3%; IL1B secr inh: 5

How did Cc1sc2ncnc(NC3CCN(Cc4ccccc4)CC3)c2c1C do in these assays?
DT40 TDP1 CPT: 2.6µM*; TDP1 inh: -3%; DT40 TDP1 no CPT: 3.7µM*; TGFb SMAD3 inh: inconclusive; HepG2 viability: -22%; IL1B secr inh: inconclusive

Results for CCOC(=O)c1c(C)[nH]c(CCC(=O)Nc2ccc(C)c(F)c2)c1C ?
DT40 TDP1 CPT: 21µM*; TDP1 inh: 5%; DT40 TDP1 no CPT: 15µM*; TGFb SMAD3 inh: 0%; HepG2 viability: -15%

Source: PubChem (National Center for Advancing Translational Sciences (NCATS))
